From PubChem BioAssay AID1159580 (chemical genetic matrix, 2015)
Values joined by “and” are separate entries in the source; they are usually repeats but may differ in a detail not shown here. Identical values can stand only once. Screen size: about 5,500 compounds; about 2,000 (36%) were called active. Another 18% or so got no clear call; they are omitted. Cut-off read from the data, not from the text of the source: active = normalized growth mostly below about 0.91 (no sharp cut-off); inconclusive = no clear call, values can overlap the other calls; inactive = mostly above about 0.92. This is one part of the list.

Assay: chemical genetic growth profiling, strain panel (AID 1159580);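 note: tested at 20 µM; growth read once vehicle control cultures reached saturation at 30 °C; 1 = growth at the plate median or of vehicle wells; lower values mean less growth of the strain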
Details: S. cerevisiae deletion strains, growth OD

Measured: normalized growth

CC1(C)S[C@@H]2[C@H](NC(=O)C(C(=O)O)c3ccccc3)C(=O)N2[C@H]1C(=O)O (stereo partly drawn)
inactive: locus YAL021C, strain ccr4, hits give low values 0.979 | locus YAL026C, strain drs2, hits give low values 0.979 | locus YAL030W, strain snc1, hits give low values 0.985 | locus YBL061C, strain skt5, hits give low values 0.959 | locus YBR009C, strain hhf1, hits give low values 0.934 | locus YBR021W, strain FUR4, hits give low values 0.998 | locus YBR023C, strain chs3, hits give low values 0.966 | locus YBR171W, strain sec66, hits give low values 0.948 | locus YBR229C, strain ROT2, hits give low values 0.987 | locus YBR231C, strain swc5, hits give low values 1 | locus YBR279W, strain paf1, hits give low values 0.985 | locus YCL011C, strain gbp2, hits give low values 0.933 | locus YCL016C, strain dcc1, hits give low values 0.938 | locus YCL029C, strain bik1, hits give low values 0.99 | locus YCL061C, strain MRC1, hits give low values 0.976 | locus YCL069W, strain vba3, hits give low values 0.985 | locus YCR088W, strain abp1, hits give low values 0.996 | locus YDL005C, strain med2, hits give low values 0.999 | locus YDL035C, strain GPR1, hits give low values 1.02 | locus YDL040C, strain nat1, hits give low values 0.997 | locus YDL074C, strain BRE1, hits give low values 0.995 | locus YDL101C, strain DUN1, hits give low values 0.982 | locus YDL134C, strain PPH21, hits give low values 0.999 | locus YDL185W, strain tfp1, hits give low values 0.982 | locus YDL192W, strain arf1, hits give low values 0.98 | locus YDR001C, strain nth1, hits give low values 0.98 | locus YDR069C, strain doa4, hits give low values 0.978 | locus YDR101C, strain arx1, hits give low values 0.994 | locus YDR137W, strain rgp1, hits give low values 0.944 | locus YDR159W, strain sac3, hits give low values 1.01 | locus YDR162C, strain NBP2, hits give low values 1.01 | locus YDR195W, strain ref2 0.987 | locus YDR297W, strain sur2, hits give low values 0.969 | locus YDR318W, strain mcm21, hits give low values 0.99 | locus YDR334W, strain swr1, hits give low values 0.926 | locus YDR335W, strain msn5, hits give low values 0.978 | locus YDR388W, hits give low values 0.995 | locus YDR392W, strain spt3, hits give low values 0.895 | locus YDR502C, strain sam2, hits give low values 0.995 | locus YEL003W, strain gim4, hits give low values 0.99 | locus YEL037C, strain rad23, hits give low values 0.977 | locus YEL061C, strain CIN8 (second series), hits give low values 0.989 | locus YEL061C, strain CIN8, hits give low values 1 | locus YER015W, strain faa2, hits give low values 0.986 | locus YER016W, strain bim1, hits give low values 0.962 | locus YER110C, hits give low values 0.979 | locus YER111C, strain swi4, hits give low values 0.979 | locus YER155C, strain BEM2 (second series), hits give low values 1.03 | locus YER155C, strain BEM2, hits give low values 0.991 | locus YER167W, strain BCK2, hits give low values 0.993 | locus YFR010W, strain ubp6, hits give low values 0.962 | locus YGL078C, strain dbp3, hits give low values 0.993 | locus YGL086W, strain mad1, hits give low values 0.989 | locus YGL167C, strain pmr1, hits give low values 0.96 | locus YGL173C, strain kem1, hits give low values 0.96 | locus YGL227W, strain vid30, hits give low values 0.985 | locus YGL240W, strain doc1, hits give low values 1.01 | locus YGL248W, strain PDE1, hits give low values 0.982 | locus YGL253W, strain hxk2, hits give low values 0.982 | locus YGR135W, strain pre9, hits give low values 0.988 | locus YGR252W, strain gcn5, hits give low values 0.981 | locus YHR013C, strain ard1, hits give low values 0.949 | locus YHR027C, strain rpn1, hits give low values 0.945 | locus YHR030C, strain SLT2, hits give low values 0.991 and 1.01 | locus YHR079C, strain IRE1 (second series), hits give low values 0.989 | locus YHR079C, strain IRE1, hits give low values 1.02 | locus YHR094C, strain hxt1, hits give low values 0.984 | locus YHR129C, strain ARP1, hits give low values 0.99 | locus YHR142W, strain chs7, hits give low values 0.934 | locus YHR200W, strain rpn10, hits give low values 0.985 | locus YIL066C, strain RNR3, hits give low values 1.01 | locus YIL073C, strain SPO22, hits give low values 1.03 | locus YIL125W, strain kgd1, hits give low values 0.984 | locus YIR030C, strain dcg1, hits give low values 0.987 | locus YJL092W, strain hpr5, hits give low values 0.968 | locus YJL095W, strain BCK1 (second series), hits give low values 0.975 | locus YJL095W, strain BCK1, hits give low values 0.978 and 1 | locus YJL115W, strain asf1, hits give low values 0.952 | locus YJL129C, strain trk1, hits give low values 0.944 | locus YJL134W, strain LCB3, hits give low values 0.992 | locus YJL154C, strain vps35, hits give low values 0.982 | locus YJL164C, strain tpk1, hits give low values 0.962 | locus YJL166W, strain qcr8, hits give low values 0.977 | locus YJL168C, strain set2, hits give low values 0.984 | locus YJL187C, strain SWE1 (second series), hits give low values 0.988 | locus YJL187C, strain SWE1, hits give low values 0.979 | locus YJR043C, strain POL32, hits give low values 1.01 | locus YJR066W, strain TOR1, hits give low values 0.992
